# Out of some 320,000 compounds screened, about 2,100 (0.66%) were called active. Inconclusive results (about 53%) are left out. Calls follow the shape of the dose curve; as a rule, active = well fitted inhibition curve with a large enough effect in the signal ratio, with a control signal flat (not every such curve was filed as active); inconclusive = small, poorly fitted or top-dose-only effect, or effect the other way, or a change in a side signal; inactive = flat fitted curve, though single readings scatter; the % refers to the signal ratio. What follows is part of a selection rich in actives, with near analogues and random picks from the rest.
# Test: qHTS Assay for Lipid Storage Modulators in Drosophila S3 Cells;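 as to cell number change: cells counted by Cell Tracker Red CMTPX staining in the red channel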
# Details: BODIPY lipid droplet fluorescence, 18-24 h, cells fed with added oleic acid; cell number change: measured here: cell count max response; series mostly up to 46.1 µM
# Procedure, shortened: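 Drosophila S3 cells got compounds at several concentrations plus oleic acid (400 uM solution). Laser-scanning cytometry with 488 nm excitation read lipid droplets at 500-530 nm and cells at 575-640 nm. Percent activity was relative to 20 uM Triacsin C.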
# Potency is read from the fitted curve at half-maximal effect.
Compound,Potency,cell number change [%]
Cc1ccc(-c2nc(C#N)c(NCCN3CCCCC3)o2)cc1,inactive,1.25
CCOC(=O)C1=C(C)NC(=O)NC1c1ccc(OC(C)C(=O)O)c(OC)c1 (configuration not stated),inactive,0.405
O=C(CSC1=NCCS1)N1CCCCCC1,4.61 µM (active),0.498
CCOc1ccccc1N1C(=O)c2ccc(C(=O)Nc3cccnc3)cc2C1=O,inactive,
O=C(O)c1ccc(-n2nnnc2SCc2ccccc2)cc1,inactive,17.8
COc1ccc(NC(=O)/C(C#N)=C/c2cccnc2)c(OC)c1,inactive,-14.9
CCc1ccc(C(=O)C(C)OC(=O)Cc2n[nH]c(=O)c3ccccc23)cc1 (configuration not stated),13 µM (active),-26.4
COc1ccc(C2c3[nH]c4ccccc4c3CCN2Cc2cccn2-c2ncccn2)cc1C (configuration not stated),16.4 µM (active),-1.91
COc1ccc(-c2nc(/C=C3\C(C)=Nc4ccccc43)c(O)o2)cc1,inactive,8.93
Cc1ccc(/C=C2\S/C(=N/S(=O)(=O)c3cccs3)NC2=O)cc1,inactive,3.91
O=C(CN1CCCc2ccccc21)NC(=O)NCc1ccco1,inactive,15.9
Cc1cccc(/C=C2\Sc3ccc(C(=O)N4CCC(C)CC4)cc3N(C)C2=O)c1,inactive,
CCOCCCNS(=O)(=O)c1cc2[nH]c3c(c2cc1C)C(=O)CC(C)(C)C3,inactive,16.9
COC(=O)c1ccc(C2c3[nH]c4ccccc4c3C[C@H]3C(=O)N(C4CC4)CC(=O)N23)cc1 (some centres not stated),inactive,-1.73
Cc1ccc(Cn2nc(C)c(NC(=O)CCCn3nc([N+](=O)[O-])c(Cl)c3C)c2C)cc1,8.2 µM (active),-28.1
CC(Oc1cc2oc(=O)c3c(c2cc1Cl)CCC3)C(=O)NCCCN1CCOCC1 (configuration not stated),inactive,14.5
COCC(=O)Nc1cc(=O)n(C)c(=O)n1C,inactive,
CC(=O)Nc1cccc(-c2nc3ccccc3o2)c1,inactive,
Cc1cc2oc(=O)sc2cc1NS(=O)(=O)c1ccccc1,7.31 µM (active),5.22
Cc1ccc(-n2nc3c(=O)n(CC(=O)NCc4ccc(C)o4)nc(C)c3c2C)cc1,inactive,-10.7
O=C(NC(Cc1ccccc1)C(=O)O)/C(=C\c1ccc(Cl)cc1)NC(=O)c1ccco1 (configuration not stated),0.0411 µM (active),
FC(F)(F)c1cc(C(F)(F)F)c2ccc(N3CCN(c4ncccn4)CC3)nc2n1,inactive,9.76
CC(=O)Nc1nc(=O)c2ccccc2s1,inactive,-8.23
CCCNC(=O)Cn1cnc2sc(C(=O)N3CCCC(C(=O)OCC)C3)c(C)c2c1=O (configuration not stated),inactive,-16.1

Compound,Potency,cell number change [%]
O=C(Nc1cccc(-n2cnnn2)c1)c1ccoc1COc1ccc(Cl)cc1,29.1 µM (active),-18.1
Cc1cc[n+](Cc2ccc([N+](=O)[O-])cc2)cc1,inactive,-4.93
COc1ccc(CNC(=O)c2cccnc2Sc2ccc(C)c(C)c2)cc1,inactive,-8.63
CCOCCCNC(=O)C1CCCN(S(=O)(=O)c2cccc3nsnc23)C1 (configuration not stated),inactive,-2.02
COc1ccc(N(CC(=O)N/N=C/c2cccnc2)S(=O)(=O)c2ccc(C)cc2)cc1OC,inactive,-15.9
O=C(NCc1ccc(F)cc1)c1cc2c(s1)CS(=O)(=O)C2,inactive,-3.83
CC1CC(C)CN(CCCNC(=O)c2ccc(N3CCCC3=O)cc2)C1 (configuration not stated),inactive,-12.7
CC1(C)CC(N2CCOCC2)=CC(=[N+]2CCOCC2)C1,inactive,3.66
O=C(Nc1ccccc1)OC(CN1CCCCC1)C(F)(F)F (configuration not stated),inactive,-2.34
Cc1nc(SCC(=O)c2ccc(Cl)cc2)c([N+](=O)[O-])[nH]1,inactive,-28.5
CCCOc1cccc(C2/C(=C(\O)c3ccc4c(c3)OCCO4)C(=O)C(=O)N2CCCn2ccnc2)c1 (configuration not stated),inactive,-8.73
CC(=O)Nc1cccc(C(=O)Nc2cccc3ncccc23)c1,inactive,-6.58
Cn1nnnc1SCC(=O)Nc1ccccn1,5.8 µM (active),-3.74
CCOC(=O)C1=C(CS(=O)(=O)c2ccccc2)NC(=O)NC1c1cccc(OC)c1 (configuration not stated),inactive,15.2
Cc1ccc(S(=O)(=O)Nc2ccc3nc(C)sc3c2)cc1,inactive,-22.9
O=C(Nc1ccccc1Cl)/C(Cl)=C(\Cl)S(=O)c1ccccc1 (configuration not stated),4.61 µM (active),
Nc1nnnn1CC(=O)OCc1cccc(Br)c1,2.06 µM (active),4.89
CCOC(=O)c1nnn(-c2nonc2N)c1CSc1nnc(N)s1,inactive,
C=CCN(C(=O)c1csnn1)C(C(=O)NC1CCCC1)c1ccc(Cl)cc1 (configuration not stated),inactive,-41
C=Cc1ccc(COC(=O)c2cn(CC)c3nc(C)ccc3c2=O)cc1,inactive,
C=CCSc1nnc(CC(OC)OC)n1-c1ccccc1,inactive,
CCc1cccc(CC)c1NC(=O)COC(=O)CC1c2ccccc2CCN1S(=O)(=O)c1ccccc1 (configuration not stated),inactive,0.0752
COc1ccc(C2CC(c3cccs3)=NN2C(=O)c2ccccc2)cc1OC (configuration not stated),inactive,0.175
CCCN1C(=O)C2C(C(=O)Nc3cccc(OC)c3)C3C=CC2(O3)C1C(=O)NC1CCCCC1 (configuration not stated),inactive,1.47

# — PubChem BioAssay AID2685 (National Center for Advancing Translational Sciences (NCATS), 2010)
